# Assay outcomes from PubChem.
# Luc counter: Counterscreen for Luciferase (Kinase-Glo TM) Inhibition | Luciferin 4-monooxygenase (Photuris pensylvanica), Q27757 | Kinase-Glo luciferase, ATP luminescence, 8 min | Potency, µM (series often up to 38.3 µM), for the others: at the highest dose activity change, negative = inhibition, hits mostly inhibitors | 200,000 tested, 0.28% active; note: % is set by controls: 0 for no effect and ±100 for the full control effect; nearly all actives have a fitted effect of over 60% in size
#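 Light output from Kinase-Glo luciferase with luciferin and 10 uM ATP in 50 mM imidazole pH 7.2, KCl, MgCl2, Tween 20, BSA; compound pin-delivered, 8-min ambient incubation, then luminescence read.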
# FLuc counter: qHTS profiling assay for firefly luciferase inhibitor/activator using purifed enzyme and Km concentrations of substrates (counterscreen for miR-21 project); AID 588342, 2011; purified FLuc, Km substrates, luminescence inhibition; Potency, µM (highest dose often 57.5 µM), for inactives: at the top dose activity change, negative = inhibition, actives largely listed as inhibitors; 360,000 tested, 6.9% active;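 note: plate controls were vehicle for no effect and reference inhibitor for full effect; nearly all actives have a fitted effect of over 55% in size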
# Target sequence (P08659 whole entry, looked up): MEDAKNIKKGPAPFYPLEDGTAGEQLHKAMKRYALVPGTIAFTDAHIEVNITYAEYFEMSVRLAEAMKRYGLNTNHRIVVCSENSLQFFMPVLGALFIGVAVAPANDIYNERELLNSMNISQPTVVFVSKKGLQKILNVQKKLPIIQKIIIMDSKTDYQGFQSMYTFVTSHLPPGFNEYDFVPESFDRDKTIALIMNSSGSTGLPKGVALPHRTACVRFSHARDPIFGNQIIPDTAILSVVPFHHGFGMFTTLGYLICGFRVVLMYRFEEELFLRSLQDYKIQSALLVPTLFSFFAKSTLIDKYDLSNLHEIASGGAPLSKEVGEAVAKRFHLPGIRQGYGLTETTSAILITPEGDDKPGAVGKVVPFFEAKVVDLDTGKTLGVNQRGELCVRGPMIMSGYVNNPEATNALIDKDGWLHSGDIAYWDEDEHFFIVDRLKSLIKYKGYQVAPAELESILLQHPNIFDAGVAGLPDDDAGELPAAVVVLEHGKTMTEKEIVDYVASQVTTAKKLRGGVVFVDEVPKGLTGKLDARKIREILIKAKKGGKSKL
#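 Purified P. pyralis luciferase, 10 nM final, with Km-level 10 uM D-luciferin and 10 uM ATP in 50 mM Tris acetate pH 7.5, 10 mM Mg acetate, 0.01% Tween-20, 0.05% BSA; 6-point qHTS titration about 60 µM downward; luminescence read.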
# Rab9 promoter act: qHTS Assay for Rab9 Promoter Activators; 320,000 tested, 2.8% active; Huh7 Rab9 promoter-luciferase reporter, luminescence, 24 h; Potency, µM (series often up to 9.22 µM), for the others: at the highest dose activation, negative = inhibition, hits mostly activators; AID 485297, 2010; note: % of control where 0% means no effect; nearly all actives have a fitted effect of over 60% in size
#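 Quantitative HTS format; Huh7 Rab9-luciferase reporter cells (1500/well) receive compound 2 h post-plating, incubate 24 h at 37 °C, then get luciferase reagent for 10 min before luminescence reading.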
# SMN2 splice up: qHTS Assay for Enhancers of SMN2 Splice Variant Expression. Potency, µM (titrated, usually from 46.1 µM), inactives show top-dose activity change, positive = activation, usual class: activators. AID 1458, 2008. HEK293 SMN2-luciferase splicing reporter, luminescence, 30-36 h. 210,000 tested, 2.8% active; note: % of control where 0% means no effect; nearly all actives have a fitted effect of over 55% in size
#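 qHTS luciferase splicing reporter: luminescence rises when SMN2 exon 7 is included in transfected HEK293 cells. Compound exposure lasted 30-36 h at 37C, with 4.5 mM final sodium butyrate as control, followed by a ONE-Glo read.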
# NPC1 promoter act: qHTS Assay for NPC1 Promoter Activators; Huh7 NPC1 promoter luciferase reporter, 24 h; Potency, µM (top dose mostly 9.22 µM), inactives show at the top dose activation, usual class: activators; 320,000 tested, 2.4% active; AID 485313, 2010; note: % of control where 0% means no effect; nearly all actives have a fitted effect of over 60% in size
#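 Cells: Huh7 expressing luciferase under the NPC1 promoter, 1500/well. Seeded 2 h, compound added, incubated 24 h at 37 °C. Luciferase reagent, 10 min ambient, then luminescence.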
# Starred values were filed as active, the others as inactive; u = inconclusive; x = no result given; [ ] = dose if it differs, or a comment. A selection: hits, their analogues and other compounds. The true share with any hit is near 7.3%. Calls come from the whole dose curve; as a rule, active = well fitted curve in the direction sought with a large enough effect; inconclusive = small, poorly fitted or top-dose-only effect, or another doubt; inactive = no such curve, though single readings can be large; an effect the other way counts as inactive or inconclusive. Potency is the fitted concentration of half-maximal effect.
SMILES,Luc counter,FLuc counter,Rab9 promoter act,SMN2 splice up,NPC1 promoter act
COc1ccc(OC)c(/C=N\NC(=O)c2ccc(-c3ccccc3)cc2)c1,x,u,10%,x,-4%
CCOc1ccc(S(=O)(=O)NCCC(=O)Nc2cccc(C(=O)OC)c2)cc1,x,-9%,3.2µM*,x,10%
CCOC(=O)c1ccc(Nc2nnc(C)c3ccccc23)cc1,x,17µM*,10%,x,20%
Cc1ccc(NC(=O)c2ccc3ncsc3c2)cc1S(=O)(=O)N(C)C,x,2.1µM*,0.35µM*,x,0.35µM*
CCN(CC)c1ccc(/C=C2/SC(=O)N(C(C)C)C2=O)o1,-1%,21µM*,24%,21%,26%
CCN1C(=O)S/C(=C\c2ccc(N3CCOCC3)cc2C)C1=O,x,2.7µM*,2µM*,x,2µM*
NCCc1nc(-c2nc(C(=O)O)cs2)cs1,0%[7.66 µM],x,x,-7%[9.22 µM],x
COC(=O)c1ccc2c(c1)C(C)(C)C(/C=C/c1ccc(OC)c(OC)c1OC)=[N+]2C,-5%,u,-52%,-77%,-46%
O=C(NNC(=O)c1ccccc1F)c1ccco1,x,-14%,18%,x,17%
COCCn1c(C)cc(C(=O)CN2C(=O)NC3(CCCCCCC3)C2=O)c1C,-3%,15µM*,4µM*,u,3.2µM*
CC1CCN(S(=O)(=O)c2cc(C(=O)NCCc3ccccc3)n(C)c2)CC1,x,2%,x,x,x
CCc1ccc(-n2nc(CO)c(C(=O)NCCOC)n2)cc1,x,17µM*,x,-2%,x
O=C(N/N=C/c1ccc(OC(=O)c2ccccc2Cl)cc1)c1ccccn1,x,1.5µM*,u,x,2.8µM*
CCN(CC)C(=S)SCC(=O)Nc1ccc(F)cc1,3%,2%,4%,-28%,-7%
CCOc1ccc(-c2c(C)nn3c(C)c(C(=O)NCCc4ccc(C)cc4)cnc23)cc1OCC,x,-1%,x,x,x
Cc1ccc(C)c(N2CCN(C(=O)c3ccc4c(Cl)c5c(nc4c3)CCCC5)CC2)c1,x,-1%,x,-7%,x
N/C(=N\OC(=O)c1cccs1)c1ccc(Cl)cc1,x,4.8µM*,u,x,27%
O=C(Nc1cccnc1)OC1CCCCC1,-2%,-19%,22%,14%,14%
O=C(NCc1ccco1)c1ccc(-c2ccc(Cl)cc2)o1,-6%,15µM*,25%,-10%,18%
COc1ccc(OC)c(/C=C/C(=O)Nc2ccc(C(=O)OCCC(C)C)cc2)c1,x,0%,x,-8%,x
Cc1nc2ccc(C(=O)OCc3nnc(-c4ccccc4)o3)cc2nc1C,x,-15%,1%,x,-2%
Cc1cc(C(=O)Nc2cccc(NC(=O)c3ccco3)c2)ccc1[N+](=O)[O-],x,19µM*,0%,x,-3%
CC(/C=C1\SC(=S)N(CC(=O)O)C1=O)=C\c1ccccc1,x,17µM*,21%,x,u
O=C(Nc1nnc(Cc2ccccc2)s1)c1ccco1,15%,17µM*,u,u,u
CC(=O)Nc1ccc(-c2csc(Nc3cccc(C)n3)n2)cc1,-2%,9.5µM*,1.6µM*,x,1.8µM*
SMILES,Luc counter,FLuc counter,Rab9 promoter act,SMN2 splice up,NPC1 promoter act
CCOC(=O)C1CCCN(C(=O)c2cccc(NC(=O)c3nsc4ccccc34)c2)C1 (stereo not drawn),x,9.5µM*,x,x,x
COc1ccc(OC)c(-c2csc(NC(=O)c3ccc(OCC4CCCO4)cc3)n2)c1 (stereo not drawn),-1%,1.5µM*,-25%,-25%,-4%
Cc1c(Cl)cccc1NC(=O)CSc1nc(=O)n(Cc2ccco2)c2c1CCC2,x,-16%,x,x,x
COC(=O)c1cc(C)nc2c1c(=O)nc(SCc1ccccc1F)n2C1CC1,x,-2%,x,x,x
COc1ccc(N=c2cc(-c3ccc(OC)cc3)oc3ccccc23)cc1,1%,2%,-5%,0%,-1%
Cc1nn(Cc2ccc(Cl)cc2)c(C)c1NC(=O)c1noc2c1CCCCC2,2%,3%,-6%,-26%,-3%
Cc1c(NC(=O)c2ccccc2NC(=O)c2ccccc2)cccc1C(=O)O,x,17µM*,4%,x,0%
O=C(C1CCN(c2nc3ccccc3[nH]2)CC1)N1CCN(c2ccccc2)CC1,x,-3%,x,x,x
N/C(=N\OC(=O)c1ccccc1Cl)c1ccccn1,11µM*,0.15µM*,0.63µM*,u,0.35µM*
COc1ccc(Nc2ncnc3c2cnn3-c2ccc(C)cc2)cc1Cl,x,24µM*,x,x,x
CN(C)c1ccc(NC(=O)c2cn(-c3ccccc3)nc2-c2cccs2)cc1,0%,6.7µM*,6%,23%,13%
O=C(Nc1ccccc1)Nc1cccc(Cl)c1,-3%,9.5µM*,3.5µM*,15%,u
CCOC(=O)c1ccc(N/N=C/c2cc(Br)cc([N+](=O)[O-])c2O)cc1,u,1.2µM*,0%,-69%,-3%
CCSc1nnc(NC(=O)c2cc(=O)c3cc(C)ccc3o2)s1,x,u,x,-4%,x
CCOC(=O)C1=C(O)c2ccccc2C(=O)/C1=C\c1ccc(CC)cc1,-11%,3.4µM*,2%,u,2%
COc1ccccc1N=c1sc2ccccc2n1C,-1%,-7%,-2%,-25%,0%
Cc1ccc(CSc2nc3c(c(N(C)C)n2)CCCC3)cc1,2%,-3%,-14%,-8%,0%
O=C(CSc1ccc(-c2cccc([N+](=O)[O-])c2)nn1)N1CCCCC1,0%,-2%,4%,-1%,-1%
O=C(Nc1cccc(NC(=O)c2ccccc2Cl)c1)c1cccc(Br)c1,x,1%,x,-11%,x
CC(=O)c1cccc(Nc2nc(-c3sc(N)nc3C)cs2)c1,x,17µM*,22%,x,15%
O=C(Nc1ccc(Cl)cn1)Nc1ccc(Cl)cn1,2%,-4%,22%,14%,22%
O=C(O)COc1ccc(-c2nnn(Cc3ccccc3F)n2)cc1,0%,19µM*,-1%,7%,9%
Cc1ccc(C(=O)Nc2cc(-c3nc4ncccc4o3)ccc2C)c(C)c1,x,3%,x,11%,x
Cc1ccc(-c2cc(C(=O)N3CCN(C(=O)c4ccco4)CC3)no2)cc1,-4%,u,-4%,-14%,15%
Cc1cc(C(=O)Nc2cccc(/C=C/C(=O)O)c2)c(C)o1,-13%,13µM*,5%,8%,2%
SMILES,Luc counter,FLuc counter,Rab9 promoter act,SMN2 splice up,NPC1 promoter act
COCCN1C(=O)c2oc3ccc(C)cc3c(=O)c2C12C(=O)N(C)c1ccccc12 (stereo not drawn),x,-6%,x,5%,x
CCCCOc1ccc(C(=O)Nc2cccc(C)n2)cc1,-19%,3µM*,u,u,3.5µM*
O=C(O)c1ccc2c3n(nc2c1)-c1ccc(Cl)cc1CO3,x,1.9µM*,u,x,u
NC(=O)c1ccc(CSc2nc3ccccc3s2)cc1,x,u,2.8µM*,x,u
O=C1C2C3C=CC(CO)(O3)C2C(=O)N1c1ccc(-c2ccccc2)cc1 (stereo not drawn),-1%,19µM*,10%,17%,13%
COc1ccc(OC)c(C(=O)c2coc3ccc(OC(C)=O)cc23)c1,-1%,-17%,4%,1%,1%
